ChEMBL document CHEMBL3988442, “University of Dundee, Small-Polar-MMV Screening Library” (2021)
Out of some 48,000 compounds screened, about 13,000 (27%) showed an effect of 50% or more. The list shows a part of the results.

system: Wolbachia pipientis; assay: Anti-Wolbachia Cell-Based Screen; format: functional; design: scale not given: in the data most compounds retested in dose-response had high values; conditions: 5 µM

Compound	Percent Effect
Cc1nccc(NCc2cc3n(n2)CCCN(C(=O)C2CCC2)C3)n1	100.1%
O=c1[nH]nc2c(N3CCCCCC3)nccn12	114.9%
CCCN(C)c1ccc(C(=O)NCc2ccnc(C)n2)cc1	14.15%
CCC(C)NC(=O)Cc1c(C)nc2c(c1C)c(=O)[nH]n2C (stereo unspecified)	-5.261%
COc1ccccc1C(=O)N(C)C1CCN(c2ccccn2)CC1	177.1%
CC(C)c1nnc2sc(CC3CCS(=O)(=O)C3)nn12 (stereo unspecified)	8.57%
CN(C)CCOc1cc(NC(=O)COCC(F)(F)F)ccn1	0.1628%
CCn1cc(CNc2ccc3nccnc3c2)cn1	0.1341%
CC1(CCC(=O)N2CCC(n3cc(C4(O)CCCC4)nn3)CC2)CC1	8.722%
Cn1c(Cn2cccn2)nnc1C1CCN(Cc2cccnc2N)CC1	-0.4084%
CC(C)C(=O)NCC(=O)N(C)C1CCCN(C2Cc3ccccc3C2)C1 (stereo unspecified)	-0.79%
CN(Cc1ccc2nonc2c1)C(=O)c1ccc(C2CCCO2)s1 (stereo unspecified)	-9.176%
CN(CCCc1ccccc1)C(=O)CCc1nc(-c2nnc[nH]2)no1	-15.35%
Cc1noc(C)c1CN(C)c1nc(C2CCCC2)nc2c1cnn2C	118.2%
CN(Cc1nc2ccccc2[nH]1)C(=O)C(C)(C)n1cc(Cl)cn1	2.79%
Cc1nc2cc(-c3nccn3C)nn2c(N2CCCC(O)C2)c1C.Cl (stereo unspecified)	80.29%

Compound	Percent Effect
COc1ccc2nc(CCNC(=O)c3cc(CC(C)C)no3)[nH]c2c1	0.008091%
COc1ccc(C(=O)N2CC(=O)N(Cc3cccs3)CC(O)C2)cc1 (stereo unspecified)	106.6%
Cc1cccc(OC2CCN(c3nc(N)nc4[nH]cnc34)CC2)c1	-26.6%
O=C(c1cnccn1)N1CCCC(Cc2cccc3ncccc23)C1 (stereo unspecified)	146.1%
COCCN(CCC#N)S(=O)(=O)c1cc(F)ccc1F	6.072%
Cc1cnc(CNC(=O)[C@@H]2CC[C@@H]3[C@@H](CCN3Cc3ccco3)O2)cn1	-4.994%
CC(C)n1cc(-c2c(C#N)c(N)nc3c2COCC3)cn1	109.6%
Cc1nc(CN2CCN(CC(=O)Nc3c(C)cccc3C)CC2)no1	0.7695%
CS(=O)(=O)NCCC(=O)NCc1cccnc1-n1cnc2ccccc21	11.61%
CN1CCCC(CCC(=O)N2CCc3onc(C(=O)N(C)C)c3C2)C1 (stereo unspecified)	14.32%
CC(=O)N1CCO[C@@H]2CN(Cc3ccccc3F)C[C@@H]2C1.O=C(O)C(F)(F)F	102.5%
Cc1ccc(S(=O)(=O)NCCNC(=O)c2ccoc2)cc1C	3.538%
CCc1ccc(C2CCCN2C(=O)NCC(=O)NCC(C)C)o1 (stereo unspecified)	-83.92%
CCc1cccc2cc(CNCCOC)c(=O)[nH]c12	77.28%
CNS(=O)(=O)CC1CCCN1C(=O)c1ccc(C)c(C)c1 (stereo unspecified)	1.148%
